# In the library only some 2.4% were active in any assay of this set; here they are far more common.
# CHRM1 PAM: human CHRM1 positive allosteric modulation; 360,000 compounds, 0.088% hits; activation, % at 3 µM; CHO-K1 hM1, Fluo-8 calcium fluorescence, ACh EC20; 0% = ACh EC20, 100% = maximal ACh; P11229; AID 588819; in the data active = activation above about 19%, passing the limit was not always enough
# Target sequence (P11229 whole entry, looked up): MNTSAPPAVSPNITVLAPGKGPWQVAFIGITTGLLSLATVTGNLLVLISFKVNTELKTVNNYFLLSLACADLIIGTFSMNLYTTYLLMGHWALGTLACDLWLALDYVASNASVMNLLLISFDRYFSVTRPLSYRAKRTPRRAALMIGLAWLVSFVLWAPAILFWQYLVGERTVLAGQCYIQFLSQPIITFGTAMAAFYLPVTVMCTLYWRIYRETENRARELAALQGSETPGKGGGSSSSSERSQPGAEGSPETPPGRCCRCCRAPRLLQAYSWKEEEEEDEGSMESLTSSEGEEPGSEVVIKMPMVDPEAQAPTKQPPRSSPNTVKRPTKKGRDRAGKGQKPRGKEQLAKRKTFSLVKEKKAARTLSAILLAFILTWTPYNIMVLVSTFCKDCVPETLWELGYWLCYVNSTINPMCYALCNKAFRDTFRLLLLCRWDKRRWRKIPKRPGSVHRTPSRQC
# CHRM1 agonist: human M1 muscarinic receptor agonism. P11229. CHO-K1 hM1, Fluo-8 calcium fluorescence, agonist mode; 0% DMSO, 100% acetylcholine EC100. activation, % at 3 µM. 360,000 compounds, 0.33% hits;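 active = activation above the run's mean compound activation plus 3 SD, cut at about 16% in these data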;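 also: peak over basal fluorescence ratio within a 140 s kinetic read after compound addition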
# CHRM1 antagonist: antagonists of human M1 muscarinic receptor. P11229. CHO-K1 hM1, Fluo-8 calcium fluorescence, ACh EC80 antagonist. inhibition, % at 3 µM. 360,000 compounds, 1.3% hits;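 active = percent inhibition above its own plate's cutoff, namely the mean of that plate's compound wells plus 3 SD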;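 also: peak over basal fluorescence ratio during 140 s after agonist addition; 0% = ACh EC80 plus DMSO and 100% = DMSO alone without agonist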
# CHO-K1 Ca antag: counter-screen for M1 antagonists: effect in parental CHO-K1 cells. 360,000 compounds, 0.6% hits. AID 602250. ATP-induced calcium, Fluo-8 fluorescence. inhibition, % at 3 µM;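 active = inhibition above a per-plate cutoff, the plate's mean sample inhibition plus 3 SD, cut at about 24% in these data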;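 also: 0% = DMSO plus EC80 ATP and 100% = DMSO alone without ATP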
# M1 ag parental: counter-screen for M1 agonists: effect in parental CHO-K1 cells; Fluo-8 calcium fluorescence; scaled to maximal ATP response, vehicle zero; activation, % at 3 µM; 360,000 compounds, 0.48% hits; in the data active = activation above about 15%;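 also: untransfected CHO-K1 host cells lacking M1 receptor as counterscreen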
# CHO-K1 Ca PAM: M1 PAM counterscreen hit in parental CHO-K1 cells. ATP EC20, Fluo-8 calcium fluorescence; 0% at ATP EC20, 100% at ATP max. activation, % at 3 µM. 360,000 compounds, 0.02% hits. AID 602247;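 active = activation above the run cutoff, the mean activation of all test compounds plus 3 SD, cut at about 40% in these data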;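 also: peak over basal fluorescence ratio in a 140 s read after ATP addition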
# Starred values were filed as active, the others as inactive; + = active, no number.
SMILES,CHRM1 PAM,CHRM1 agonist,CHRM1 antagonist,CHO-K1 Ca antag,M1 ag parental,CHO-K1 Ca PAM
Oc1ccc2ccccc2c1CN1CCN(C/C=C/c2ccccc2)CC1,-30,-7,77*,-4,0,15
CSc1cccc(N2CC(C(=O)Nc3ccccc3N3CCCC3)CC2=O)c1 (stereo not given),6,-4,-17,-8,3,-3
O=C(NCCCNC(=O)c1cc(Cl)ccc1Cl)c1ccccn1,7,-2,-5,-11,1,2
Cc1c(N2C(=O)/C(=C\C3CC=CCC3)SC2=S)c(=O)n(-c2ccccc2)n1C (stereo not given),-26,-8,62*,-6,1,-7
CC(=O)c1cccc(S(=O)(=O)N2CCC(C(=O)OC3CCOC3=O)CC2)c1 (stereo not given),-11,-2,27*,14,0,-11
O=C(N/N=C/c1cc(Cl)c(O)c(Cl)c1)c1cc2c(ccc3ccccc32)o1,1,-1,4,7,2,-11
COc1ccc(F)cc1C(=O)C1CCCN(Cc2cccn2-c2cccnc2)C1 (stereo not given),0,-8,-10,-3,2,12
OC(COC(c1ccc(Cl)cc1)c1ccc(Cl)cc1)CN1CCc2ccccc2C1 (stereo not given),-3,-7,4,-7,16*,29
Cc1nc2ccc(S(=O)(=O)Nc3cccc(-c4nc5cccnc5s4)c3C)cc2s1,-19,2,39*,3,10,0
Clc1ccc(CN2CCc3c([nH]c4ccccc34)C2)cc1Cl,4,-11,-3,-3,0,-1
COc1ccccc1OCC(=O)NNC(=O)C(=O)N1CCCC1,4,-4,-13,-8,0,8
O=C(OCCCN1CCCC1)C1(c2ccccc2)CCCC1,-21,-6,96*,3,0,8
CC(OC(=O)c1ccc2ncsc2c1)C(=O)Nc1cccc(Cl)c1 (stereo not given),-14,-4,32*,9,0,-5
O=c1ccc2c(-c3ccccc3)c3ccc(O)cc3oc-2c1,-30,+,104*,93*,533*,-11
Cn1nc(C(F)(F)F)c(/C=N/OC(=O)c2ccccc2)c1SCc1ccccc1Cl,-21,-5,41*,-8,0,4
CC(CCC(C)C(C)(C)C)[C@@H]1CC[C@H]2C3C[C@H](OS(O)(=S)=S)[C@H]4C[C@H](OS(O)(=S)=S)[C@@H](OS(O)(=S)=S)C[C@]4(C)[C@H]3CC[C@]12C (stereo not given in full) (tested in a mixture with another compound),5,37*,3,-21,24*,46*
COc1ccccc1-c1noc(-c2ccccc2C(=O)Nc2ccccc2)n1,-13,-1,-9,1,2,1
Nc1c(C(=O)CSc2n[nH]c(-c3ccccc3)n2)c(=O)[nH]c(=O)n1C1CC1,29*,2,-27,-1,0,1
COCc1nnc(NC(=O)c2ccc(OC)cc2OC)s1,6,-2,3,5,0,-1
CC(C)Cn1c(-c2ccccc2F)n[nH]c1=S,7,-3,-10,-13,0,-5
CN1CCC(OC(=O)COc2ccccc2)CC1,-18,-3,51*,-2,0,2
CCOC(=O)C1CCCN(CC(=O)NC2CC2)C1 (stereo not given),9,25*,-12,-3,0,10
O=C(NC1CCCCC1)C(c1ccncc1)N(C(=O)c1csnn1)c1ccc(F)cc1 (stereo not given),12,-3,-7,0,0,11
CC(C)c1ccc(C(=O)NNC(=O)c2ccncc2)cc1,7,-3,-5,-9,0,23
CC1CCCC(C)N1C(=O)COC(=O)c1cc(F)c(F)cc1Cl (stereo not given),-9,-8,28*,18,-1,-9
SMILES,CHRM1 PAM,CHRM1 agonist,CHRM1 antagonist,CHO-K1 Ca antag,M1 ag parental,CHO-K1 Ca PAM
CN(C)C(C)(C)C#CCCCCC#CC(C)(C)N(C)C,10,-9,-19,-10,1,19
C[C@H]1C(=O)N(C)CCN1C(=O)c1cccc(OC2CCN(CC(C)(C)C)CC2)c1,7,-1,-6,-13,0,-8
CCc1nc2ccc(C(=O)Nc3ccc(C(=O)N(C)C)cc3)cn2c1N(C)CCCc1ccccc1,-24,-9,39*,0,1,5
COc1ccc(-c2oc(NC(=O)CSc3ncn[nH]3)c(C#N)c2-c2ccc(OC)cc2)cc1,3,-2,-8,0,0,9
Nc1c(C(=O)O)cnc2c(-c3ccc(Cl)cc3)cnn12,4,-1,5,-4,0,6
COC(=O)c1cc(NC(=O)Nc2ccccc2)ccc1Cl,-12,3,22,12,16*,1
COc1ccccc1NC(=O)CNc1ccc(F)c(Cl)c1,10,-7,-5,8,0,3
O=C(CC(=O)Nc1cccc(Cl)c1Cl)Nc1cccc(Cl)c1Cl,3,-7,-12,-15,3,18
Cn1c(Cc2ccccc2)nnc1SCC(=O)c1ccc(Br)s1,-24,-7,22*,-1,0,8
O=C(Nc1ccc(Cl)c(Cl)c1)OCc1cccnc1,-8,0,33*,27*,8,-1
CN(CCc1ccccc1)C(=O)CC1C(=O)NCCN1Cc1ccccn1 (stereo not given),4,-4,2,-4,1,10
COC(=O)CCCCCCCCC(O)C[N+]1(C)CCOCC1 (stereo not given),-6,-9,10,7,0,-8
CSc1ccccc1OCc1cc(C(=O)N[C@H]2CCCCNC2=O)no1,1,-4,0,-3,4,17
Cc1ccc(C)c(S(=O)(=O)Nc2ccccc2C(=O)Nc2ccccc2N2CCOCC2)c1,-2,-2,2,10,0,-4
COCCCN1C(=O)C(CC(=O)NCCc2ccccn2)CC(C(=O)N2CCOCC2)=C1C (stereo not given),10,2,-12,-7,1,8
OCCN1CCN(CC(O)COc2ccc(C34CC5CC(CC(C5)C3)C4)cc2)CC1 (stereo not given),3,-5,3,-2,1,18
CCOC(=O)c1ccc(S(=O)(=O)NNC(=O)Cc2csc(C)n2)cc1,5,-2,-7,0,0,-2
CC(Oc1ccc(Br)cc1)C(=O)Nc1ccc(S(=O)(=O)NC2=NCCCCC2)cc1 (stereo not given),-8,29*,18,-4,23*,-12
CC1CCCCN1CC(=O)Nc1ccc(Oc2ccccc2)cc1 (stereo not given),-25,-6,69*,-5,1,16
CC1SC(c2ccccc2)N(CC(O)c2ccc([N+](=O)[O-])cc2)C1=O (stereo not given),3,-7,-5,25*,0,-13

# Source: PubChem BioAssay (The Scripps Research Institute Molecular Screening Center)
